Shown are actives, neighbours in structure and some others; about 31% of the full set was active somewhere.
CYP2C9 inh = blocks human cytochrome P450 2C9. P11712. hit rate 20% among 96,000. inhibition, % at 5 µM. CYP2C9 Supersomes, luciferin-H conversion, luminescence;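 active = blocking of liver enzyme CYP2C9 beyond about 50% at 5 µM, limit read from the data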
Target sequence (P11712 whole entry, looked up): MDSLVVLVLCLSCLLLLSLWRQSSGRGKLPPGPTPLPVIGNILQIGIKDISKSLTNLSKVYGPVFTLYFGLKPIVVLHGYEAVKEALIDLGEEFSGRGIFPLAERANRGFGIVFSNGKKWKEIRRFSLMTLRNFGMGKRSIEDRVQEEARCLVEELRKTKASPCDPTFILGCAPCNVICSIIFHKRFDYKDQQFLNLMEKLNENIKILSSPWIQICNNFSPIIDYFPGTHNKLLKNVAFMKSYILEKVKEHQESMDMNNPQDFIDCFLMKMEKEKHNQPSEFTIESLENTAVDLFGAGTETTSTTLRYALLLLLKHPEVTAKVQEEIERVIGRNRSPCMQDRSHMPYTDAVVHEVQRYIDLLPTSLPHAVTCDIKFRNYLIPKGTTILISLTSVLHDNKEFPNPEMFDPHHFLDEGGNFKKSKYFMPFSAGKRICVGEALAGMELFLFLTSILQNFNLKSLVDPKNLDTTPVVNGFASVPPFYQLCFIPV
CYP2C9 activ = increases human cytochrome P450 2C9 activity. AID 1024. activation factor at 5 µM. hit rate 1.4% among 96,000. P11712. recombinant CYP2C9, luciferin-H conversion, luminescence; hits give high values; factor 1 = untreated enzyme, 0 = blocked;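 active = activation factor of 2 or more for CYP2C9 at a 5 µM dose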;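 note: 0 = sulfaphenazole-blocked wells and 1 = vehicle-only wells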
PLAP act = human PLAP activation. AID 696. hit rate 1.2% among 96,000. activation fold at 20 µM. P05187. purified PLAP enzyme, luminescent substrate read-out; hits give high values; in the data active = activation fold above about 2
CYP2C19 inhib = human CYP2C19 inhibition. P33261. CYP2C19 Supersomes, luciferin-H EGE luminescence, 30 min. inhibition, % at 5 µM. hit rate 21% among 96,000. AID 778;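 active = CYP2C19 inhibition above a set limit at 5 µM in the primary screen, cut at about 50% in these data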;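 note: plate controls were negative control wells for no effect and 2.5 mM tranylcypromine positive control for full effect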
CYP2C19 act = activators of human cytochrome P450 2C19; AID 1025; 96,000 tested, under 10 active; recombinant CYP2C19, luciferin-H EGE luminescence; hits give high values; 0 = fully inhibited enzyme, 1 = untreated enzyme; P33261; activation factor at 5 µM;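 active = activation factor of at least 2 at 5 µM in the primary screen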;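 note: 0 = wells with 2.5 mM tranylcypromine and 1 = vehicle-only wells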
* = called active by the depositor.

How did CCCCNS(=O)(=O)c1ccc(NC(=O)c2c(-c3ccccc3Cl)noc2C)cc1 do in these assays?
CYP2C9 inh: 100*; CYP2C9 activ: 0; PLAP act: 1; CYP2C19 inhib: 83*; CYP2C19 act: 0.2

How did CCOC(=O)/C(=N/Nc1ccc(Cl)cc1)S(=O)(=O)c1ccc(Cl)cc1 do in these assays?
CYP2C9 inh: 9; CYP2C9 activ: 0.9; PLAP act: 1; CYP2C19 inhib: 8; CYP2C19 act: 0.9

How did COC1(c2ccccc2)NC(=S)NN=C1c1ccccc1 (stereo not drawn) do in these assays?
CYP2C9 inh: 82*; CYP2C9 activ: 0.2; PLAP act: 1; CYP2C19 inhib: 48; CYP2C19 act: 0.5

What do the screens show for `O=C(c1cc2nc(-c3ccco3)cc(C(F)(F)F)n2n1)N1CCN(c2ccccc2)CC1`?
CYP2C9 inh: 72*; CYP2C9 activ: 0.3; PLAP act: 1.3; CYP2C19 inhib: 63*; CYP2C19 act: 0.4

Results for CS(=O)(=O)N(CC(=O)Nc1ccccc1C(=O)NCCc1ccccc1)c1ccc2c(c1)OCCO2 ?
CYP2C9 inh: 94*; CYP2C9 activ: 0.1; PLAP act: 1.4; CYP2C19 inhib: 87*; CYP2C19 act: 0.1

What do the screens show for `COc1cc(CNc2ccc3[nH]c(=O)[nH]c3c2)ccc1OCC(=O)NC(C)(C)C`?
CYP2C9 inh: 38; CYP2C9 activ: 0.6; PLAP act: 1.3; CYP2C19 inhib: 21; CYP2C19 act: 0.8

How did COc1ccc(NC(=O)CCS(=O)(=O)c2ccc(OC)cc2)cc1 do in these assays?
CYP2C9 inh: 43; CYP2C9 activ: 0.6; PLAP act: 0.9; CYP2C19 inhib: 27; CYP2C19 act: 0.7

Results for Cc1c(C(=O)OCC(=O)N2CC(C)OC(C)C2)oc2ccc(Br)cc12 (stereo not drawn) ?
CYP2C9 inh: 12; CYP2C9 activ: 0.9; PLAP act: 1.6; CYP2C19 inhib: 9; CYP2C19 act: 0.9

Results for COC(=O)C1=CN(C(C)C)C=C(C(=O)OC)C1c1cc2c(cc1Br)OCO2 ?
CYP2C9 inh: 26; CYP2C9 activ: 0.7; PLAP act: 0.9; CYP2C19 inhib: 60*; CYP2C19 act: 0.4

What do the screens show for `Cc1cc(=O)oc2cc(OC(=O)CCN3C(=O)c4ccccc4C3=O)ccc12`?
CYP2C9 inh: 11; CYP2C9 activ: 0.9; PLAP act: 1; CYP2C19 inhib: 11; CYP2C19 act: 0.9

Results for CN(C)CCNC(=O)c1ccc(COc2ccc(Cl)cc2Cl)cc1 ?
CYP2C9 inh: 6; CYP2C9 activ: 0.9; PLAP act: 1.6; CYP2C19 inhib: 10; CYP2C19 act: 0.9

Results for Cc1ccc2oc(=O)c3cnn(CC(=O)NCCCOC(C)C)c3c2c1 ?
CYP2C9 inh: -11; CYP2C9 activ: 1.1; PLAP act: 1.1; CYP2C19 inhib: -2; CYP2C19 act: 1

What do the screens show for `CC1(C)CC(CC(=O)O)(c2ccc(Cl)cc2)CCO1` (stereo not drawn)?
CYP2C9 inh: 1; CYP2C9 activ: 1; PLAP act: 0.8; CYP2C19 inhib: 10; CYP2C19 act: 0.9

How did CCCCNC(=S)NNC(=O)CCn1nc(C)c(Br)c1C do in these assays?
CYP2C9 inh: -27; CYP2C9 activ: 1.3; PLAP act: 1.3; CYP2C19 inhib: 15; CYP2C19 act: 0.9

Results for CN=C(c1ccco1)n1c(=S)nc(-c2ccco2)n(C)c1=S ?
CYP2C9 inh: 66*; CYP2C9 activ: 0.3; PLAP act: 2.7*; CYP2C19 inhib: 79*; CYP2C19 act: 0.2

How did O=C(NCc1ccccc1)c1ccccc1OCC(=O)N1CCCCC1 do in these assays?
CYP2C9 inh: 100*; CYP2C9 activ: 0; PLAP act: 0.8; CYP2C19 inhib: 73*; CYP2C19 act: 0.3

What do the screens show for `N#CC1=C2SCN(Cc3ccco3)CN2C(=O)CC1c1c(F)cccc1Cl` (stereo not drawn)?
CYP2C9 inh: 23; CYP2C9 activ: 0.8; PLAP act: 1; CYP2C19 inhib: 3; CYP2C19 act: 1

How did Cc1noc(C)c1S(=O)(=O)Nc1ccc(C(=O)NC2CCCCCC2)cc1 do in these assays?
CYP2C9 inh: 41; CYP2C9 activ: 0.6; PLAP act: 1.1; CYP2C19 inhib: -10; CYP2C19 act: 1.1

How did O=C1CC(N2CCC(c3nc4ccccc4o3)CC2)C(=O)N1c1cc(Cl)cc(Cl)c1 (stereo not drawn) do in these assays?
CYP2C9 inh: 78*; CYP2C9 activ: 0.2; PLAP act: 1.5; CYP2C19 inhib: 33; CYP2C19 act: 0.7

How did Cc1csc(-c2cnn(-c3ccccc3)c2NC(=O)c2cccc(C(F)(F)F)c2)n1 do in these assays?
CYP2C9 inh: 48; CYP2C9 activ: 0.5; PLAP act: 1.1; CYP2C19 inhib: 22; CYP2C19 act: 0.8

How did CSc1nsc(SC)c1NC(=O)Nc1ccccn1 do in these assays?
CYP2C9 inh: 45; CYP2C9 activ: 0.5; PLAP act: 1; CYP2C19 inhib: 50; CYP2C19 act: 0.5

How did C=Cn1ccnc1P(=S)(c1ccc2c(c1)c1ccccc1n2CC)c1nccn1C=C do in these assays?
CYP2C9 inh: 27; CYP2C9 activ: 0.7; PLAP act: 1.7; CYP2C19 inhib: 2; CYP2C19 act: 1

How did NCCc1nnc(SCc2c(F)cccc2Cl)o1 do in these assays?
CYP2C9 inh: 53*; CYP2C9 activ: 0.5; PLAP act: 0.9; CYP2C19 inhib: 62*; CYP2C19 act: 0.4

How did CN(C)c1nc(OCCNC(=O)COc2ccc(Cl)cc2Cl)nc(N2CCOCC2)n1 do in these assays?
CYP2C9 inh: 82*; CYP2C9 activ: 0.2; PLAP act: 1.8; CYP2C19 inhib: 50; CYP2C19 act: 0.5

What do the screens show for `COCCCNC(=O)Cn1nnc(-c2ccc(NC(=O)c3ccc(F)cc3)cc2)n1`?
CYP2C9 inh: 30; CYP2C9 activ: 0.7; PLAP act: 1.2; CYP2C19 inhib: 26; CYP2C19 act: 0.7

Results for CCOC(=O)Cn1c(=O)oc2cc(S(=O)(=O)Nc3cccc(C)c3)ccc21 ?
CYP2C9 inh: 54*; CYP2C9 activ: 0.5; PLAP act: 1; CYP2C19 inhib: 50*; CYP2C19 act: 0.5

How did C=CCNC(=S)NNC(=O)c1cccn(Cc2cccc(Cl)c2)c1=O do in these assays?
CYP2C9 inh: 8; CYP2C9 activ: 0.9; PLAP act: 1.4; CYP2C19 inhib: 9; CYP2C19 act: 0.9

What do the screens show for `CN=C(Nc1cc(Cl)ccc1Cl)SC1CC(=O)N(c2ccc(C(=O)OC)cc2)C1=O` (stereo not drawn)?
CYP2C9 inh: 100*; CYP2C9 activ: 0; PLAP act: 1.3; CYP2C19 inhib: 92*; CYP2C19 act: 0.1

What do the screens show for `COc1cccc(/C=N/NC(=O)c2[nH]c(C)c(C(=O)N/N=C/c3cccc(OC)c3O)c2C)c1O`?
CYP2C9 inh: -8; CYP2C9 activ: 1.1; PLAP act: 2.5*; CYP2C19 inhib: -8; CYP2C19 act: 1.1

Source: PubChem BioAssay (Sanford-Burnham Center for Chemical Genomics)
